Among all 39,000 compounds or so, about 1,500 (3.8%) were called active. The list comes from a sample in which actives are over-represented; it also holds similar structures and randomly drawn compounds.

For the experiment, the system named is HSkMC (human skeletal muscle cells). The experiment in a line: cytotoxicity call (relative viability < 0.9). The following applies: 10 µM.
As to `C[N+](C)(C)CCCl`, the cytotoxicity call was “inactive”. In the case of `CC(=O)OC1C(=O)C2(C)C(O)CC3OCC3(OC(C)=O)C2C(OC(=O)c2ccccc2)C2(O)CC(O)C(C)=C1C2(C)C` (configuration not stated) it was “inactive”. In the case of `O=c1cccc2n1C[C@H]1CNC[C@H]2C1` it was “inactive”; in that of `O=[N+]([O-])c1cc([As](=O)(O)O)ccc1O`, “inactive”. As for `CCCCOC(=O)c1ccccc1C(=O)OCCCC`, the entry is “inactive”; as for `O=C(NN=Cc1ccc([N+](=O)[O-])o1)c1cc([N+](=O)[O-])cc([N+](=O)[O-])c1O`, “inactive”. Turning to `O=C(O)C=CC(=O)O.c1ccc2nc(N3CCNCC3)ccc2c1`, the cytotoxicity call is “inactive”. Regarding `NC[C@@H](O)c1ccccc1`, the cytotoxicity call was “inactive”. In the case of `O=C(NC(=O)c1c(F)cccc1F)Nc1cc(Cl)c(OC(F)(F)C(F)C(F)(F)F)cc1Cl` (configuration not stated), the cytotoxicity call was “inactive”.

In the case of `C[CH2][Hg][S]c1ccccc1C(=O)[O-].[Na+]`, the cytotoxicity call is “active”.

For `O=C(O)CC[C@@H](CP(=O)(O)O)C(=O)O`, the cytotoxicity call is “inactive”. As for `CC1OC(OC2CCC3(C=O)C4CCC5(C)C(C6=CC(=O)OC6)CCC5(O)C4CCC3(O)C2)C(O)C(O)C1O` (configuration not stated), the entry is “active”; as for `C[C@@H]1CC[C@@]2(OC1)O[C@H]1[C@@H](O)[C@H]3[C@H]4CC[C@H]5C[C@H](O[C@@H]6O[C@H](CO)[C@H](O[C@@H]7O[C@H](CO)[C@@H](O)[C@H](O[C@@H]8OC[C@@H](O)[C@H](O)[C@H]8O)[C@H]7O[C@@H]7O[C@H](CO)[C@H](O)[C@H](O[C@@H]8O[C@H](CO)[C@@H](O)[C@H](O)[C@H]8O)[C@H]7O)[C@H](O)[C@H]6O)[C@H](O)C[C@]5(C)[C@@H]4CC[C@]3(C)[C@H]1[C@@H]2C`, “inactive”; as for `c1ccc(-c2ccncc2)cc1`, “inactive”. As for `CC[n+]1c(-c2ccccc2)c2cc(N)ccc2c2ccc(N)cc21.[Br-]`, the entry is “inactive”.

Consider `Cc1cccc2[nH]c(CCN)nc12`, for which the cytotoxicity call was “inactive”. In the case of `CN1CCc2cc3c(cc2C1O)OCO3.Cl` (configuration not stated) it was “inactive”; in that of `CN1C(=O)[C@@]23C[C@]4([C@@]56C[C@]78SS[C@](CO)(C(=O)N7[C@@H]5Nc5ccccc56)N(C)C8=O)c5ccccc5N[C@H]4N2C(=O)[C@@]1(CO)SS3`, “active”; in that of `O=C1CC2OCC=C3CN4CCC56c7ccccc7N1C5C2C3CC46.O=S(=O)(O)O` (configuration not stated), “inactive”. In the case of `COc1cc2c(cc1OC)C1C(=O)c3ccc4c(c3OC1CO2)CC(C(C)C)O4` (configuration not stated) it was “inactive”.

Consider `COc1cc2c(cc1OC)C1C(=O)c3ccc4oc(C(C)C)cc4c3OC1CO2` (configuration not stated), for which the cytotoxicity call is “inactive”.

For `CCC1(C2OC(C3OC(O)(CO)C(C)CC3C)CC2C)CCC(C2(C)CCC3(CC(O)C(C)C(C(C)C(OC)C(C)C(=O)[O-])O3)O2)O1.[Na+]` (configuration not stated), the cytotoxicity call was “inactive”. As to `O=C1C=CC(=O)c2c(O)cccc21`, the cytotoxicity call was “inactive”. With `COC(N)=O`, the cytotoxicity call is “inactive”.

Turning to `Cc1ccc2c(CCN)c(C)n(C)c2c1`, the cytotoxicity call is “inactive”.

As to `COc1c(C[C@@H](C)O)c2c3c(C[C@@H](C)O)c(OC)c(=O)c4c(O)cc5c(c6c(cc(O)c(c1=O)c62)OCO5)c43`, the cytotoxicity call is “active”. As for `CC(=O)O[C@@]12CO[C@@H]1C[C@H](O)[C@@]1(C)C(=O)[C@H](O)C3=C(C)[C@@H](OC(=O)[C@H](O)[C@@H](NC(=O)c4ccccc4)c4ccccc4)C[C@](O)([C@@H](OC(=O)c4ccccc4)[C@H]21)C3(C)C`, the entry is “inactive”.

On to `c1ccc(CN2CCNCC2)nc1`, for which the cytotoxicity call is “inactive”. In the case of `CCC(=O)CCCCC[C@@H]1NC(=O)[C@H]2CCCCN2C(=O)[C@H]([C@H](C)CC)NC(=O)[C@H](Cc2cn(OC)c3ccccc23)NC1=O` it was “active”; in that of `COc1cccc2c1C(=O)c1c(O)c3c(c(O)c1C2=O)C[C@@](O)(C(=O)CO)C[C@@H]3O[C@H]1C[C@H](N2CCO[C@H](OC)C2)[C@H](O)[C@H](C)O1`, “active”; in that of `C[C@H]1CN(C)[C@@H](C)C[C@@H]1n1[nH]c(=O)cc1N`, “inactive”.

Turning to `[N-]=[N+]=NCc1ccccc1C[C@]1(C(=O)N2CCOCC2)N=C(c2ccc(OCCCO)cc2)O[C@H]1c1ccccc1N=[N+]=[N-]`, the cytotoxicity call was “inactive”. In the case of `O=c1cccc2n1C[C@@H]1C[C@H]2CN(C[C@H](O)/C=N/n2cnnc2)C1` it was “inactive”; in that of `COC(=O)NC(=S)Nc1ccccc1NC(=S)NC(=O)OC`, “active”. In the case of `CC(=O)Nc1ccc(Cl)cc1C` it was “inactive”; in that of `Cc1cc(C2=NO[C@](c3cc(Cl)cc(Cl)c3)(C(F)(F)F)C2)ccc1C(=O)NCC(=O)NCC(F)(F)F`, “active”. As for `CCCCCC1C(=O)OC(C)C(NC(=O)c2cccc(NC=O)c2O)C(=O)OC(C)C1OC(=O)CC(C)C` (configuration not stated) [ANTIMYCIN A (A1 shown) ], the entry is “inactive”; as for `CC(=O)OC1CC(OC(C)=O)C2(C)C(CC(OC(C)=O)C3(C)C2CCC2(C)C(c4ccoc4)C(=O)C4OC423)C1(C)C` (configuration not stated), “inactive”. As to `CC(C)CC(CN)CC(=O)O` (configuration not stated), the cytotoxicity call is “inactive”.

Turning to `CC12CCC(O)CC1CCC1C2CC(O)C2(C)C(C3=CC(=O)OC3)CCC12O` (configuration not stated), the cytotoxicity call is “active”. In the case of `CC(=O)OC1CC(OC2C(O)CC(OC3C(O)CC(OC4CCC5(C)C(CCC6C5CC(O)C5(C)C(C7=CC(=O)OC7)CCC65O)C4)OC3C)OC2C)OC(C)C1OC1OC(CO)C(O)C(O)C1O` (configuration not stated) it was “active”; in that of `CC(C)(C)OC(=O)N1C[C@H]2C[C@@H]1CN2`, “inactive”; in that of `Cl.c1cncc(C2CCCCN2)c1` (configuration not stated), “inactive”. In the case of `[N-]=[N+]=NCc1ccccc1C[C@]1(C(=O)NCc2ccccc2)N=C(c2ccc(OCCCO)cc2)O[C@H]1c1ccccc1N=[N+]=[N-]`, the cytotoxicity call was “inactive”. In the case of `O=C1[O][SbH]23[O]C(=O)C([O]2)C2[O][SbH]4([O]C(=O)C([O]4)C1[O]3)[O]C2=O` it was “inactive”. In the case of `C[C@@]1(C(=O)O)[C@H]2CC[C@@H](O2)[C@@]1(C)C(=O)O` it was “active”. In the case of `CO[C@H]1[C@H](O)[C@@H](O[C@H]2[C@@H](C)O[C@@H](O[C@H]3[C@H](C)O[C@H](O[C@H]4CC[C@@]5(C)[C@@H](CC[C@@]6(O)[C@@H]5C[C@@H](O)[C@]5(C)[C@]6(O)CC[C@@]5(O)[C@@H](C)O)C4)C[C@@H]3OC)C[C@H]2OC)O[C@@H](C)[C@H]1O` it was “inactive”; in that of `C[C@]12CC[C@](C)(O1)[C@H](C(=O)O)[C@@H]2C(=O)O`, “inactive”; in that of `CC(=O)OC[C@]12CCC(C)=C[C@H]1O[C@@H]1[C@H](O)[C@@H](OC(C)=O)[C@@]2(C)[C@]12CO2`, “active”.

Regarding `COC(=O)C[C@@H]1CC[C@H]2NC[C@@H](O)COC[C@@H]2O1`, the cytotoxicity call is “inactive”. As for `COC(=O)[C@H]1CNC(=O)C1`, the entry is “inactive”; as for `O=C(O)Cc1cccnc1C(=O)O`, “inactive”. Regarding `C[C@H]1O[C@H](n2cnc3c(N)ncnc32)C[C@@H]1O`, the cytotoxicity call is “inactive”. Regarding `Cc1cccc(CN2C[C@H]3OCCN(C)[C@H]3C2)n1`, the cytotoxicity call is “inactive”. `CC(C)N(C)C[C@H]1CO[C@]2(CNCCOC2)C1`: the cytotoxicity call was “inactive”. With `CC(C)CCC[C@]1(C)C=Cc2c(O)c3c(c(CCC(C)C)c2O1)O[C@]12[C@H](C[C@@H]4C[C@H]1C(C)(C)O[C@]2(CC[C@@H](C)C(=O)O)[C@@H]4O)C3=O`, the cytotoxicity call is “inactive”.

Turning to `CN1C(=O)NC(=O)/C(=C\C=C\c2ccco2)C1=O`, the cytotoxicity call was “inactive”. As for `CC(C)(C)NCC(O)c1ccccc1Cl.Cl` (configuration not stated), the entry is “inactive”. Take `CCCCCCCCCCCCCCCC[n+]1ccccc1.[Cl-]`: the cytotoxicity call is “active”. As for `NCc1[nH]nc2cc(F)ccc12`, the entry is “inactive”; as for `O=C1C[C@@H](CO)CN1`, “inactive”.

For `NC(=O)c1ccc(N)nc1`, the cytotoxicity call was “inactive”. In the case of `Cn1cc(N2C[C@@H]3CN(CCO)C[C@@H]3C2=O)cn1` it was “inactive”; in that of `O=C(NC(=O)c1c(F)cccc1F)Nc1cc(Cl)c(OC(F)(F)[C@@H](F)C(F)(F)F)cc1Cl`, “active”. As for `Cc1ccc(OC(=O)N(C)C[C@H]2OCc3ccccc3-c3c(n(C)c4ccccc34)C(=O)N([C@H](C)CO)C[C@@H]2C)cc1`, the entry is “active”. As for `NC[C@@H](CC(=O)O)c1ccccc1`, the cytotoxicity call is “inactive”. In the case of `NCc1cc(=O)[nH]o1` it was “inactive”; in that of `Nc1ccc2c(c1)CNCC2`, “inactive”; in that of `O=C(O)[C@H]1[C@H](C(=O)O)[C@H]2CC[C@@H]1O2`, “inactive”. Take `COC1=CC(=O)OC(C=Cc2ccccc2)C1` (configuration not stated): the cytotoxicity call was “inactive”. In the case of `C[C@H](CO)N1C[C@H](C)[C@@H](CN(C)C(=O)Oc2ccc3ccccc3c2)OCc2cnnn2CCCC1=O` it was “inactive”; in that of `O=c1[nH]c2cc(N3CCNCC3)ccc2o1`, “inactive”. On to `C[C@]12C(=O)OC(=O)[C@]1(C)[C@H]1CC[C@H]2O1`, for which the cytotoxicity call is “active”. In the case of `CC(=O)OC1CC2C(C)(C)C(=O)C=CC2(C)C2CCC3(C)C(=CC(=O)OC3c3ccoc3)C12C` (configuration not stated) it was “inactive”. Turning to `CNCc1cccnc1`, the cytotoxicity call was “inactive”. In the case of `COC(=O)[C@H]1O[C@@H]2C[C@H]3O[C@@H](n4cnc5c(N)ncnc54)[C@H](OC)[C@H]3O[C@@]2(O)[C@@H](O)[C@@H]1O`, the cytotoxicity call was “inactive”. In the case of `C[C@@H]1CN([C@@H](C)CO)C(=O)c2c(c3ccccc3n2C)-c2ccccc2CO[C@@H]1CN(C)C(=O)Oc1ccccc1` it was “inactive”. In the case of `CCNC(=O)[C@H]1O[C@H](n2cnc3c(N)ncnc32)[C@@H](O)[C@@H]1O` it was “inactive”; in that of `CCN1C[C@]2(OC(=O)c3ccccc3NC(C)=O)CC[C@H](OC)[C@@]34[C@@H]2C[C@@H]([C@@H]13)[C@@]1(O)C[C@H](OC)[C@H]2C[C@@H]4[C@]1(O)[C@H]2OC`, “inactive”. In the case of `COc1ccc(CCN)cc1O` it was “inactive”.

`COc1ccc(OC(=O)N(C)C[C@H]2OCc3ccccc3-c3c(n(C)c4ccccc34)C(=O)N([C@@H](C)CO)C[C@H]2C)cc1`: the cytotoxicity call was “inactive”.

On to `COc1ccc(OC(=O)N(C)C[C@@H]2OCc3ccccc3-c3c(n(C)c4ccccc34)C(=O)N([C@@H](C)CO)C[C@H]2C)cc1`, for which the cytotoxicity call was “inactive”.

The record behind these values is the antibiotic and cytotoxicity screens of Wong et al. (2023).
